Rows were chosen to be rich in hits. Some 21% of all compounds tested hit in one or more screens of this group.
NS1 function inh: blocks influenza NS1 protein function. hit rate 0.4% among 270,000. Potency, µM (highest dose often 46.1 µM). AID 2326; calls by dose curve; also: actives are rising curves; nearly all actives have a fitted effect of over 50% in size
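Read-out: OD600 growth recovery of NS1-expressing budding yeast. Cells grown overnight at 30C in -URA glucose medium, washed, resuspended and diluted 1:100 in 2% galactose assay medium, pH 6.0. Same strain lacking NS1 served as positive control.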
Cycloheximide cs: affects cycloheximide protein synthesis inhibition readout, counter-screen; AID 2314; hit rate 12% among 300,000; cell reporter, cycloheximide protein synthesis inhibition counterscreen; max response, %; in the data active = max response mostly above about 13%, no sharp cut-off; inactive = mostly below about 14%; also: read at 38.3 µM for the half of the compounds with a filed dose
Pf growth 96h: P. falciparum growth inhibition at 96 hours | Potency, µM (highest dose often 28.7 µM), hits mostly inhibitors | P. falciparum luciferase reporter growth, 96 h | hit rate 6.9% among 320,000 | AID 504834
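Two parasite generations (96 h, 37 C, 5% CO2) of compound exposure in infected erythrocytes (0.05% parasitemia, 2% hematocrit). Luciferase-reporter P. falciparum; decreased luminescence indicates inhibited growth, aimed at apicoplast-acting delayed death.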
Pf growth 48h: inhibits P. falciparum growth in the first generation, 48 h. hit rate 5.9% among 310,000. P. falciparum luciferase growth in erythrocytes, 48 h. Potency, µM (top dose mostly 28.7 µM), hits mostly inhibitors. AID 504832
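Here the parasites carry a stable luciferase gene and grow inside erythrocytes in Albumax-based RPMI medium with compound for one erythrocytic cycle. Activity is scored as loss of luminescent signal.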
FBPA Giardia inh: blocks Giardia fructose-bisphosphate aldolase activity; A8B2U2; purified Giardia FBPA; Potency, µM (highest dose often 59.6 µM), usual class: inhibitors; hit rate 0.71% among 290,000; also: nearly all actives have a fitted effect of over 55% in size
Target sequence (A8B2U2 whole entry, looked up): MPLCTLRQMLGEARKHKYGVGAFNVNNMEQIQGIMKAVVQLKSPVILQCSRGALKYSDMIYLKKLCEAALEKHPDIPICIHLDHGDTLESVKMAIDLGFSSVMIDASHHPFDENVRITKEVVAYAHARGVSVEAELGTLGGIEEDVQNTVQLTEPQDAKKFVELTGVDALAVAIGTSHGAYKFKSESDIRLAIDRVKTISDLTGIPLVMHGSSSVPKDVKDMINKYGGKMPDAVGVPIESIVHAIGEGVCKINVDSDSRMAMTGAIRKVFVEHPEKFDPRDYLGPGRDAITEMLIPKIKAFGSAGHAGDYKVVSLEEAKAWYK
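Giardia FBPA (40 nM reagent) was preincubated 10 min at RT with compound (up to 57.5 uM final), then substrate plus GAPDH/TPI/NAD/arsenate coupling system with diaphorase/resazurin was added; resorufin fluorescence (525/598 nm) was read after 20 min.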
Shiga inhibitor: blocks Shiga toxin action in Vero cells; hit rate 9.2% among 290,000; inhibition, % at 38.7 µM; AID 2315; Vero cells, Shiga toxin protein synthesis inhibition reporter; in the data active = inhibition mostly above about 28%, no sharp cut-off; inactive = mostly below about 43%
A number is an active result; i = inactive; ? = inconclusive; nt = no result given; + = active, no number; [ ] = dose if it differs, or a comment. Unless noted, calls follow the shape of the dose curve; as a rule, active = well fitted curve in the direction sought with a large enough effect; inconclusive = small, poorly fitted or top-dose-only effect, or another doubt; inactive = no such curve, though single readings can be large; an effect the other way counts as inactive or inconclusive.

SMILES | NS1 function inh | Cycloheximide cs | Pf growth 96h | Pf growth 48h | FBPA Giardia inh | Shiga inhibitor
O=C(O/N=C1/CCCc2occc21)c1ccc(Cl)cc1Cl | i | 54 | i | ? | i | 86
C[C@@H]1C(NC(=O)c2ccccc2)CC2CC1C2(C)C (some centres undefined) | i | i | 7.4µM | i | i | i
Cc1[nH]n(-c2ccccc2)c(=O)c1N=Nc1ccccc1O | i | i | i | ? | i | i
O=C(CCn1c(=O)oc2ccccc21)N1CCN(C(c2ccccc2)c2ccccc2)CC1 | i | i | i | 5.9µM | i | i
COc1ccc(C(=O)N2CCCC(c3nc(-c4ccc(OC)c(OC)c4)no3)C2)c(OC)c1 (centres undefined) | i | i | i | ? | i | i
COc1ccc(/C=N\Nc2ccc([N+](=O)[O-])cc2)c(C(=O)O)c1OC | i | i | ? | i | i | i
CC(C)=C1SC(N2CCN(Cc3ccccc3)CC2)=NC1=O | i | 23 | i | ? | i | i
CCCCC(=O)NC(=S)Nc1ccccc1N1CCCCC1 | i | i | ? | ? | i | i
C=COCC1CN2C(CCC(C)C2c2ccc(Br)cc2)C(=O)O1 (centres undefined) | nt | nt | nt | nt | i[12.9 µM] | nt
CC(C)c1ccc(O)c(O)c(=O)c1 (tested in a mixture with another compound) | i | nt | nt | nt | nt | nt
Nc1cc(Cl)ccc1C(=O)OCC(=O)NC1CCCCCCC1 | nt | nt | i | ? | nt | nt
CC(C)CNC(=S)N(CCCN(C)C)Cc1cc2cc3c(cc2[nH]c1=O)OCCO3 | i | i | i | ? | i | nt
COc1cc(O)c(C(CCN2CCCC2)c2cc(OC)c(OC)c(OC)c2)c(OC)c1 (centres undefined) | i | i | 2.9µM | 4.1µM | i | i
c1ccc(Nc2cccc(Nc3ccccc3)c2)cc1 | i | 44 | ? | i | i | 78
CCS(=O)(=O)n1nc(-c2ccccc2)cc1N | ? | i | 1.3µM | nt | i | i
CCn1c(SCC(=O)Nc2ccccc2)nnc1-c1ccc(S(=O)(=O)N2CCOCC2)cc1 | i | i | ? | 5.2µM | i | i
Cc1ccc(NC(=S)NNC(C)(C)C)cc1 | i | 34 | 5.9µM | 13µM | i | 41
O=S(=O)(NC1c2cccc3cccc(c23)C1N1CCN(CCO)CC1)c1ccccc1 (centres undefined) | i | i | i | 15µM | i | i
O=C(N/N=C/c1ccc2c(c1)OCO2)c1ccc2c(c1)OCO2 | i | 42.0 | i | i | i | 71.7
CC(OC(=O)c1cc(S(=O)(=O)N(C)c2ccccc2)ccc1Cl)C(=O)Nc1ccc2c(c1)OCCO2 (centres undefined) | i | i | i | i | i | i
Cc1ccc2c(c1)C1CC(C)(O2)N(c2cccc(C(=O)N3CCN(c4ccccn4)CC3)c2)C(=O)N1 (centres undefined) | i | i | ? | i | nt | i
Cn1c(=O)c2c(nc(N3CCCCCC3)n2Cc2cccc3ccccc23)n(C)c1=O | i | i | i | ? | i | i
Cc1ccc(NC(=O)CSc2ccc(-c3ccco3)nn2)cc1 | nt | i | i | i | i | i
COc1cc(O)c(C(CCN2CCCCC2)c2cc(OC)c(OC)c(OC)c2)c(OC)c1 (centres undefined) | i | i | 1.9µM | 0.74µM | ? | i
Cc1cc([N+](=O)[O-])ccc1NC(=O)/C=C/c1cccs1 | i | 42.4 | i | i | i | 59.3
SMILES | NS1 function inh | Cycloheximide cs | Pf growth 96h | Pf growth 48h | FBPA Giardia inh | Shiga inhibitor
Cc1ccc(/C=N/NC(=O)c2ccncc2)cc1 | ? | 22 | i | i | i | i
CCOC(=O)c1[nH]c2ccccc2c1NC(=O)c1cc(OC)c(OC)c(OC)c1 | i | nt | nt | nt | nt | nt
CCC(C)NS(=O)(=O)c1ccc(OCC(=O)N2CCCCC2)cc1 (centres undefined) | i | i | ? | nt | i | i
Cc1cc(NC(=O)CS(=O)(=O)c2cn(Cc3ccc(F)cc3)c3ccccc23)no1 | i | i | 13µM | nt | i | i
C/C(=N\NC(=O)c1cccc(O)c1)c1cccc(NC(=O)c2ccc(F)cc2)c1 | i | 41 | i | i | nt | 68
COc1ccc(N2C(=O)CCC2=O)cc1 | i | i | ? | i | i | i
C=CCOc1c(OC)cc(/C=N/Nc2cccc(C(=O)O)c2)c(Br)c1Br | i | 49.9 | i | i | i | 187.2
Cc1cccn2c(=O)c(/C=C(\C#N)C(=O)NC3CCS(=O)(=O)C3)c(Oc3ccccc3Cl)nc12 (centres undefined) | i | i | ? | 4.7µM | i | i
CC(=O)c1ccc(NC(=O)[C@@H]2CCCN2C2=NS(=O)(=O)c3ccccc32)cc1 | nt | nt | i | i | nt | nt
Cc1cc(C)cc(NC(=O)c2cc3c(=O)n4ccccc4nc3s2)c1 | i | i | i | i | i | i
O=C1CC(C(=O)N2CCC3(CC2)OCCO3)CN1CCc1ccccc1 (centres undefined) | i | i | ? | i | i | i
CCc1ccccc1NC(=O)CNC(=O)CNC(=O)c1cccs1 | nt | nt | i | i | nt | nt
COc1cc(/C=N/Nc2ccc(C(=O)O)cc2)cc(OC)c1OC | i | 45.0 | i | i | i | 57.6
CN1C(=O)C(CC(=O)N2CCN(C(c3ccccc3)c3ccccc3)CC2)N(C)C1=O (centres undefined) | i | i | ? | 12µM | i | i
CC(C)CN(C(=O)/C=C/c1nc2ccccc2s1)C1CCS(=O)(=O)C1 (centres undefined) | nt | nt | 7.4µM | ? | nt | nt
CC1CCN(C(=O)CCNS(=O)(=O)c2ccc(Cl)cc2)CC1 | i | i | i | i | i | i
Cc1cccc(NC(=S)N/N=C/c2ccc([N+](=O)[O-])s2)c1 | i | i | ? | ? | i | 32.4
COCCn1c(SCC(=O)N2CCc3ccccc3C2)nc2cc(Cl)ccc2c1=O | i | i | 9.3µM | ? | i | i
COc1ccc(C2=NOC(Cn3nc(C(=O)NCC4CC4)cc3-c3ccccc3)C2)cc1 (centres undefined) | nt | nt | 9.28µM | ? | nt | nt
COc1cccc(CN2CCN(C(=O)c3cc(-c4cccnc4)nc4ccc(C)cc34)CC2)c1 | i | i | ? | 9.3µM | i | i
NS(=O)(=O)c1cccc(NC(=O)c2cccnc2Oc2ccccc2)c1 | i | i | ? | i | i | i
COc1ccc(/C=N/Nc2ccc(C(=O)O)cc2)c(OC)c1OC | i | 47.2 | ? | i | i | 79.9
Cc1cc(C)cc(N(C(=O)c2ccccn2)C(C(=O)NC2CCCCC2)c2ccncc2)c1 (centres undefined) | i | i | i | i | i | i
CCOC(=O)c1cc(C(=O)OCC)c(=O)[nH]c1N1CCCC1 | i | i | i | i | i | i
CSc1nnc(NC(=O)C23CC4CC(CC(C4)C2)C3)s1 | i | 36 | i | i | i | i
SMILES | NS1 function inh | Cycloheximide cs | Pf growth 96h | Pf growth 48h | FBPA Giardia inh | Shiga inhibitor
COc1ccc(S(=O)(=O)N2CCC(C(=O)NCCC(=O)Nc3nccs3)CC2)cc1 | i | i | ? | i | i | i
COCCCN1C(=O)c2[nH]nc(-c3ccccc3O)c2C1c1cccc(Cl)c1 (centres undefined) | ? | i | 7.4µM | 9.3µM | i | i
O=C1C2=C(C(=O)c3ccccc31)C1O[C@](c3ccsc3)(Cc3c1ccc1ccccc31)O2 | i | 33 | ? | ? | i[12.9 µM] | +
CCOc1ccc(N(CC(=O)N2CCOCC2)S(=O)(=O)c2ccc(SC)cc2)cc1 | i | i | i | i | i | i
O=S(=O)(CCSc1nc2ccccc2o1)c1nc2ccccc2s1 | i | i | ? | 13.1µM | i | i
O=C(O)CSc1cc(NS(=O)(=O)c2ccc(Cl)cc2)c2ccccc2c1O | i | i | ? | ? | 4µM | i

Screening results deposited in PubChem BioAssay by National Center for Advancing Translational Sciences (NCATS).
